Molecules are shown by their SMILES. Calls of active or inactive are those of the source. No rule for the calls is given here.

Our source for the Potency values is PubChem BioAssay (NCATS).
Potency is read from the fitted curve at half-maximal effect.

This assay concerns HIV-1 nucleocapsid protein NCp7 (binding to TG oligonucleotide). In words: HIV Nucleocapsid (AID 346).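 Also: potency is for inhibitors that block NC binding and lower polarization.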 The conditions noted are these: HIV-1 NC / fluorescein-TGTGTGTG probe, fluorescence polarization. An outline of the steps: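 HIV-1 NC (100 nM) binding to fluorescein-labelled ssDNA TG4xF (10 nM) in Hepes pH 7.5, 250mM NaCl, 1uM ZnCl2, TCEP and 2-mercaptoethanol; compounds pin-transferred, 1 hr room temperature, fluorescence polarization read on CCD imager.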
In the case of `CS(=O)(=O)Nc1cccc(-c2nc(N3CCOCC3)c3ccccc3n2)c1`, the Potency was > 20 µM (inactive). As for `COc1cccc(Cn2c(=O)c(-c3cccs3)nc3cnc(N4CCN(C)CC4)nc32)c1`, the Potency is > 4 µM (inactive). `Cc1ccccc1-c1ccc2ncnc(NCc3cccnc3)c2c1`: the Potency was > 20 µM (inactive). Take `CN1CCN(c2ncc3nc(-c4cccc(C#N)c4)c(=O)n(C[C@H]4CCCO4)c3n2)CC1`: the Potency was > 20 µM (inactive). Then `c1ccc(CNc2nc(-c3cccnc3)nc3ccccc23)cc1`, with > 20 µM (inactive); and `CN(Cc1ccco1)c1ncncc1-c1cccc(C#N)c1`, with > 20 µM (inactive). `O=C(Nc1cccc(F)c1)N1CCC2(CCNCC2)CC1`: the Potency was > 20 µM (inactive).

Regarding `Cc1ccccc1-c1ccc2ncnc(N3CCNCC3)c2c1`, the Potency was > 20 µM (inactive). In the case of `COCCNc1ncnc2ccc(-c3cccc(OC)c3)cc12`, the Potency is > 20 µM (inactive). Turning to `COc1ccc(Oc2ncc3nc(-c4ccc(Cl)cc4)c(=O)n(C)c3n2)cc1`, the Potency is > 20 µM (inactive). As for `COC(=O)N1CCC2(CC1)CCN(c1ncccn1)CC2`, the Potency was > 20 µM (inactive).

Regarding `COCC(=O)N1CCC2(CC1)CN(Cc1ccccc1OC)C2`, the Potency was > 20 µM (inactive). For the compound `COc1ccc(Oc2ncc3nc(-c4ccc(F)cc4)c(=O)n(C)c3n2)cc1`, the Potency is > 20 µM (inactive). Regarding `COc1ccccc1CNc1ccnc(-c2ccc3c(c2)OCO3)n1`, the Potency was > 20 µM (inactive).

`COCCNc1cc(-c2ccccc2CN(C)C)ncn1`: the Potency is > 20 µM (inactive). As to `CC(=O)NCCNc1nc(-c2c(C)noc2C)nc2ccccc12`, the Potency is > 20 µM (inactive). `O=C(c1ccncc1)N1CCC2(CCCN(Cc3nccs3)C2)CC1`: the Potency was > 20 µM (inactive). As to `FC(F)(F)c1ccccc1-c1nccc(-n2ccnc2)n1`, the Potency was > 20 µM (inactive). In the case of `CNc1ncnc2ccc(-c3cccc(OC)c3)cc12`, the Potency was > 20 µM (inactive). Then `CC(=O)NCCNc1ncncc1-c1ccccc1C`, with > 20 µM (inactive). Regarding `Cc1noc(C)c1-c1cncnc1N1CCN(C)CC1`, the Potency was > 20 µM (inactive). Take `CCNc1ncc2nc(-c3cn(C)c4ccccc34)c(=O)n(-c3ccc(OC)cc3)c2n1`: the Potency is 3.86 µM (active). `COc1ccc(CNc2nc(-c3ccc4c(c3)OCO4)nc3ccccc23)c(OC)c1`: the Potency was > 20 µM (inactive). In the case of `O=c1c(-c2ccc(Cl)cc2)nc2cnc(Oc3ccccc3)nc2n1C1CC1`, the Potency was > 20 µM (inactive). Turning to `O=S(=O)(c1ccccc1)N1CCC2(CCN(c3ncccn3)CC2)CC1`, the Potency was > 20 µM (inactive). Regarding `O=C(c1ccncc1)N1CCC[C@@]2(CCN(Cc3ccccc3)C2)C1`, the Potency was > 20 µM (inactive). With `COc1ncc2nc(C)c(=O)n(C3CC3)c2n1`, the Potency was > 20 µM (inactive). In the case of `Cc1noc(C)c1C(=O)N1CCC[C@@]2(CCN(Cc3cc(C(F)(F)F)cc(C(F)(F)F)c3)C2)C1`, the Potency is > 20 µM (inactive). As for `CN1CCN(c2ncc3nc(-c4ccccc4)c(=O)n(CCC#N)c3n2)CC1`, the Potency is > 20 µM (inactive). Turning to `COc1ccccc1-c1cncnc1N1CCN(C)CC1`, the Potency was > 20 µM (inactive). Take `O=c1c(-c2ccccc2)nc2cnc(N3CCOCC3)nc2n1Cc1cccs1`: the Potency is > 20 µM (inactive).

For `Cn1cccc1C(=O)N1CCC2(CCCN(c3cccc(-c4ccccc4)c3)C2)CC1`, the Potency was > 20 µM (inactive). As for `FC(F)(F)c1ccccc1-c1cc(NCc2cccnc2)ncn1`, the Potency is > 20 µM (inactive). For `O=C(Nc1cccc(F)c1)N1CC[C@@]2(CCCN(C(=O)c3cnccn3)C2)C1`, the Potency is > 20 µM (inactive). With `Cc1nc2cnc(N3CCNCC3)nc2n(CCc2ccccc2)c1=O`, the Potency is > 4 µM (inactive). Then `COc1ncc2nc(-c3cccs3)c(=O)n(-c3ccccc3)c2n1`, with > 4 µM (inactive); and `Clc1ccccc1-c1ccc2ncnc(NC3CCNCC3)c2c1`, with > 20 µM (inactive). As to `COc1ccccc1CN1CCCC2(CCN(C(=O)c3cccn3C)CC2)C1`, the Potency is > 20 µM (inactive). Then `COc1cccc(Cn2c(=O)c(-c3cccs3)nc3cnc(N4CCOCC4)nc32)c1`, with > 20 µM (inactive); and `Cc1cccc(CNc2ncncc2-c2cccnc2)c1`, with > 20 µM (inactive).
